# Experimental data taken from PubChem BioAssay (Tox21).
# Values without a mark were called inactive. Results filed as inconclusive are left out. A call without a number means that no potency is given here. Activity calls are given as the source filed them. Unless noted, calls follow the shape of the dose curve; as a rule, active = well fitted curve in the direction sought with a large enough effect in the repeat runs; inconclusive = weak or mixed curves; inactive = no such curve, though single readings can be large; an effect the other way counts as inactive or inconclusive.
# Legend:
# [1] = target: Estrogen receptor beta (Homo sapiens) (UniProt Q92731); test: qHTS assay to identify small molecule agonists of the estrogen receptor beta (ER-beta) signaling pathway (AID 1259377; active = well fitted activation curve with a large enough effect in the signal ratio in the repeat runs, not every such curve was filed as active; the % refers to the signal ratio)
# Summary of the method: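 Agonist mode cell assay in GripTite HEK293T cells expressing an ER-beta fusion that drives beta-lactamase from an Upstream Activator Sequence; 16 hr compound exposure at 37C, then 2 h LiveBLAzer B/G FRET substrate at room temperature, fluorescence read-out.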
# [2] = target: Estrogen receptor beta (Homo sapiens) (UniProt Q92731); test: qHTS assay to identify small molecule antagonists of the estrogen receptor beta (ER-beta) signaling pathway (AID 1259378; active = well fitted inhibition curve with a large enough effect in the signal ratio in the repeat runs, not every such curve was filed as active; the % refers to the signal ratio; also: potency is read from the fitted curve at half-maximal effect)
# Summary of the method: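 ER-beta-UAS-bla HEK293T cells in 2% charcoal-stripped FBS medium treated with compound plus 1nM final 17-beta-estradiol for 16 hr at 37C. Beta-lactamase reporter read by FRET substrate fluorescence after 2 hours at room temperature.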
# [3] = qHTS assay to identify small molecule agonists of the androgen receptor (AR) signaling pathway in the presence of an antagonist - cell viability counter screen (AID 1259379); also: nearly all actives have a fitted effect of over 25% in size; also: potency is read from the fitted curve at half-maximal effect
# Summary of the method: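 Cytotoxicity counter-screen run in the same wells as the nilutamide-challenged (3.0 µM final) AR agonist assay in MDA-kb2 cells. Compounds tested at 15 concentrations for 16 h, 37 °C without CO2; CellTiter-Fluor fluorescence read.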
# [4] = qHTS assay to identify small molecule agonists of the estrogen receptor beta (ER-beta) signaling pathway - cell viability counter screen (AID 1259380); also: nearly all actives have a fitted effect of over 30% in size; also: potency is read from the fitted curve at half-maximal effect
# Summary of the method: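 Cell viability counter screen: CellTiter-Glo luminescence (30 min, room temperature) measured in the same wells as the beta-lactamase readout, after 16 hr compound exposure at 37C of ER-beta-bla HEK293T cells in 2% charcoal-stripped FBS medium.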
# [5] = qHTS assay to identify small molecule antagonists of the estrogen receptor beta (ER-beta) signaling pathway - cell viability counter screen (AID 1259382); also: series mostly up to about 92 µM; nearly all actives have a fitted effect of over 55% in size
# Summary of the method: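 Cytotoxicity was measured in the same wells by CellTiter-Glo luminescence after 30 min at room temperature. Cells were ER-beta-bla HEK293T in charcoal-stripped serum, given compound together with 1 nM E2 and incubated 16 h at 37C.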
# [6] = qHTS assay to identify small molecule agonists or antagonists of the thyroid stimulating hormone receptor (TSHR) signaling pathway - wild type cell line counter screen (AID 1259384; calls by dose curve)
# Summary of the method: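 Wild-type Hek293 cells, 800/well, 18 h at 37C, then compound with Ro20-1724 for 30 min RT. cAMP by HTRF (cAMP-d2/anti-cAMP cryptate), 1 h RT, fluorescence read. 15 concentrations, triplicates.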
# [7] = target: Thyrotropin receptor (Homo sapiens) (UniProt P16473); test: qHTS assay to identify small molecule antagonists of the thyroid stimulating hormone receptor (TSHR) signaling pathway (AID 1259385; calls by dose curve; also: nearly all actives have a fitted effect of over 20% in size; also: potency is read from the fitted curve at half-maximal effect)
# Summary of the method: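 TSHR-HEK293 cells (800/well) plated 18 h, then compounds with Ro20-1724 and TSH at 1.5 ng/mL final, 30 min at room temperature. cAMP quantified by HTRF (cAMP-d2/anti-cAMP-cryptate, 1 h); 15 concentrations in triplicate.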
# [8] = qHTS assay to identify small molecule agonists of the estrogen receptor alpha (ER-alpha) signaling pathway in the presence of an antagonist - cell viability counter screen (AID 1259386); also: nearly all actives have a fitted effect of over 30% in size; also: potency is read from the fitted curve at half-maximal effect
# Summary of the method: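 Compounds tested at 15 concentrations for 22 h at 37C alongside 10.0nM (final) ICI-182,780 antagonist, in VM7Luc4E2 cells grown in phenol red-free, charcoal-stripped medium. Viability read by CellTiter-Fluor fluorescence after 1 h reagent incubation.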
# [9] = target: Estrogen receptor (Homo sapiens) (UniProt P03372); test: qHTS assay to identify small molecule agonists of the estrogen receptor alpha (ER-alpha) signaling pathway in the presence of an antagonist (AID 1259383; calls by dose curve; also: top concentration of the series differs between compounds; nearly all actives have a fitted effect of over 15% in size)
# Summary of the method: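 Agonist-mode confirmation run in the presence of 10.0nM (final) ICI-182,780 antagonist. The reporter was ERE-driven luciferase in VM7Luc4E2 cells, grown in charcoal-stripped serum. Cells were exposed to 15-concentration compound series for 22hr, then ONE-Glo luminescence was read.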
# [10] = target: Androgen receptor (Homo sapiens) (UniProt P10275); test: qHTS assay to identify small molecule agonists of the androgen receptor (AR) signaling pathway in the presence of an antagonist (AID 1259381; calls by dose curve; also: nearly all actives have a fitted effect of over 15% in size)
# Summary of the method: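 Agonist-mode confirmation run against 3.0 uM final nilutamide: compounds titrated at 15 concentrations onto MDA-kb2 MMTV-luciferase reporter cells. Luminescence measured with ONE-Glo following 16 hr incubation, 37C, 0% CO2.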
# Chain of Estrogen receptor beta (Homo sapiens) (Q92731 whole entry, looked up, the tested form may be a part): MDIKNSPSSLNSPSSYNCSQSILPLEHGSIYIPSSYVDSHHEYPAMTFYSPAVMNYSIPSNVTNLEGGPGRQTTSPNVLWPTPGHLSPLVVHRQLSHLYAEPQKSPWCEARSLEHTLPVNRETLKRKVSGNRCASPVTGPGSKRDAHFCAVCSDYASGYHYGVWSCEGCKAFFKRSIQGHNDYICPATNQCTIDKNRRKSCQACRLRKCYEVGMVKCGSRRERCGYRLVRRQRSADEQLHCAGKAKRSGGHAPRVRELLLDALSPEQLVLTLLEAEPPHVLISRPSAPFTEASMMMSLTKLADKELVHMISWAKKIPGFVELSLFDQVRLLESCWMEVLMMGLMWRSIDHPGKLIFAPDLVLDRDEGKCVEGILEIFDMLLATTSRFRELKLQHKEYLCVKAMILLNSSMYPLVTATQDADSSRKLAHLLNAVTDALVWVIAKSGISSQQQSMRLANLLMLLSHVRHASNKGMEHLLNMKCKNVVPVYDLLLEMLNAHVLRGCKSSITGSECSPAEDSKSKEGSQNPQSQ
# Chain of Thyrotropin receptor (Homo sapiens) (P16473 whole entry, looked up): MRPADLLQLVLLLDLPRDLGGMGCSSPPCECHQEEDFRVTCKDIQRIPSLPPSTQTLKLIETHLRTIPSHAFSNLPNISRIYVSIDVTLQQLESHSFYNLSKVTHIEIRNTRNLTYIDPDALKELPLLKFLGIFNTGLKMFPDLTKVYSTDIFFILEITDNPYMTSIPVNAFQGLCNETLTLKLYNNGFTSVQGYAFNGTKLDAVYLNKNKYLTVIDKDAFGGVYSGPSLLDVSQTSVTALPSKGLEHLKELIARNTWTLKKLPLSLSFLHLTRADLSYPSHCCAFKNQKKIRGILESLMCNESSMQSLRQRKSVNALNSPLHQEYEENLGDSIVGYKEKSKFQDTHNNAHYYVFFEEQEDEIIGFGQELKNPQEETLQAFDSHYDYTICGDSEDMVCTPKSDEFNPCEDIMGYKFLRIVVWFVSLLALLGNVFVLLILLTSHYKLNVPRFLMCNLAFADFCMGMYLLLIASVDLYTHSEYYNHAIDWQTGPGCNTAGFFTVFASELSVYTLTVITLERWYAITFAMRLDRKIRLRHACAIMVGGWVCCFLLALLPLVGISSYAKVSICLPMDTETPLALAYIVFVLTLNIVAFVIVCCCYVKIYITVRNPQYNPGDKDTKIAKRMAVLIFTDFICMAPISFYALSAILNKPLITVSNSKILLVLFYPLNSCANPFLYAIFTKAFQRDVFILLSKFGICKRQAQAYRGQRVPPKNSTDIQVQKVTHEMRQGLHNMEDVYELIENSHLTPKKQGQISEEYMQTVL
# Chain of Estrogen receptor (Homo sapiens) (P03372 whole entry, looked up): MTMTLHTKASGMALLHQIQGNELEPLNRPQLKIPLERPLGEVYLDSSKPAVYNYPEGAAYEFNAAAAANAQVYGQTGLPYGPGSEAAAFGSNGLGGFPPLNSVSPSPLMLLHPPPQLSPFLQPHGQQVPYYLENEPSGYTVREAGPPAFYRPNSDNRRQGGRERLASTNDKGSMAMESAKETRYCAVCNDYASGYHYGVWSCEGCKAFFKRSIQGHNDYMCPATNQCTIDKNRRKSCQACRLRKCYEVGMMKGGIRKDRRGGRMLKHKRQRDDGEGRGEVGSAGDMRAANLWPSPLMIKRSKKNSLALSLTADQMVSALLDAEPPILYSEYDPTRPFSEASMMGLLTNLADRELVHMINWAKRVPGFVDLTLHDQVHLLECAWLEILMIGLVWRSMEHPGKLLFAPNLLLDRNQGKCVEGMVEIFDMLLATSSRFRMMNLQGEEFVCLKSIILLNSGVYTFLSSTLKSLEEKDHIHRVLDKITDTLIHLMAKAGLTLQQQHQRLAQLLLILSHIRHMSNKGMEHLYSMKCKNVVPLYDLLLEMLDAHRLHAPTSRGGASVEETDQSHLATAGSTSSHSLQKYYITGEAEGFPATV
# Chain of Androgen receptor (Homo sapiens) (P10275 whole entry, looked up): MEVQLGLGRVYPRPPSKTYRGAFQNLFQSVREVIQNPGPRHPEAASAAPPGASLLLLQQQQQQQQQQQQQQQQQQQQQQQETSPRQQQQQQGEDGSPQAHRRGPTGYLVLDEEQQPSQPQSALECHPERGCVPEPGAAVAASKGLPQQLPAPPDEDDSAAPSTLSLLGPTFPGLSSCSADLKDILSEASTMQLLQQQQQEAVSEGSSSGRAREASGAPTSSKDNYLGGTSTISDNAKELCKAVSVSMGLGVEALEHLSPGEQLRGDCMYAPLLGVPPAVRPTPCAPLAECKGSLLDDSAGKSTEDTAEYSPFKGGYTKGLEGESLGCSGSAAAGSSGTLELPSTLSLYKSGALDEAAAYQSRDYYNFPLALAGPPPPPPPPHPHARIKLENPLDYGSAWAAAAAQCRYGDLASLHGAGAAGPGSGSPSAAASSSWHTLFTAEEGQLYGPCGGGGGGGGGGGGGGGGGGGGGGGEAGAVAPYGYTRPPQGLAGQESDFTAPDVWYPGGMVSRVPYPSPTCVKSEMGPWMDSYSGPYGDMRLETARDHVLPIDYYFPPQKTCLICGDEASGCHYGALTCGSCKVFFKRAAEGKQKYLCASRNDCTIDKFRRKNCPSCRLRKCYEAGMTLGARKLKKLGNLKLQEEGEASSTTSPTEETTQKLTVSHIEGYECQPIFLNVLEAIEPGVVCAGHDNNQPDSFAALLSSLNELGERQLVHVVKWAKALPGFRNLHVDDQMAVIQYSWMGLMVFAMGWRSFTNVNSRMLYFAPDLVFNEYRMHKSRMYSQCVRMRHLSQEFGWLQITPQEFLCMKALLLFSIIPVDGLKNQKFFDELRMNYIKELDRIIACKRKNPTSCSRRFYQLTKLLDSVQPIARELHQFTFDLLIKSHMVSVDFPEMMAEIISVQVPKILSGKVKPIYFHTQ
SMILES,Potency [1],Potency [2],Potency [3],Potency [4],Potency [5],Potency [6],Potency [7],Potency [8],Potency [9],Potency [10]
CC1(c2ccccc2)OC(C(=O)O)=CC1=O (centres undefined),inactive,inactive,inactive,inactive,inactive,inactive,inactive,inactive,–,–
CCOCC(O)COc1ccc(NC(=O)CC[S+](C)C)cc1 (centres undefined),inactive,inactive,inactive,inactive,inactive,inactive,–,inactive,inactive,–
COC(C)(C)CCO,inactive,inactive,inactive,inactive,inactive,inactive,–,inactive,–,–
COc1ccc(C)cc1[N+](=O)[O-],inactive,inactive,inactive,inactive,inactive,–,–,inactive,–,–
CCC(Cl)CCC(Cl)C(Cl)CC(Cl)C(Cl)C(Cl)CCl (centres undefined),inactive,inactive,inactive,inactive,inactive,inactive,–,inactive,–,–
C1CCCNCCC1,inactive,inactive,inactive,inactive,inactive,inactive,inactive,inactive,–,–
CCCCC,inactive,inactive,inactive,inactive,inactive,inactive,inactive,–,–,–
COc1ccnc(CS(=O)c2nc3ccc(OC(F)F)cc3[nH]2)c1OC (centres undefined),inactive,inactive,inactive,inactive,inactive,–,inactive,inactive,inactive,–
Cc1ccccc1S(=O)(=O)O,inactive,inactive,inactive,inactive,inactive,inactive,inactive,inactive,–,–
Cc1cc(C(=O)O)ccc1[N+](=O)[O-],inactive,inactive,inactive,inactive,inactive,inactive,–,inactive,inactive,–
Cc1cccc(C)c1NC(=O)CN(CC(=O)O)CC(=O)O,inactive,inactive,inactive,inactive,inactive,–,inactive,inactive,–,–
CCCCO,inactive,inactive,inactive,inactive,inactive,inactive,–,inactive,–,–
CC1=CCCC(C)(C)C12CCC(C)O2 (centres undefined),inactive,inactive,inactive,inactive,inactive,inactive,–,inactive,–,–
CCO[Si](CCCCl)(OCC)OCC,inactive,inactive,inactive,inactive,inactive,–,–,inactive,inactive,–
CC(=O)c1cccc([N+](=O)[O-])c1,inactive,inactive,inactive,inactive,inactive,–,–,inactive,inactive,–
O=P(O)(OCc1ccccc1)OCc1ccccc1,inactive,inactive,inactive,inactive,inactive,inactive,inactive,inactive,inactive,–
C=C1[C@H]2CC[C@@H]3[C@H]2C(C)(C)CCC[C@]13C,inactive,inactive,inactive,inactive,inactive,–,–,inactive,inactive,–
CCCCCCCCCOS(=O)(=O)O,inactive,inactive,inactive,inactive,inactive,–,inactive,inactive,inactive,–
O=[N+]([O-])c1cccc(S(=O)(=O)O)c1,inactive,2.2 µM (active),62.1 µM (active),24.7 µM (active),inactive,–,–,inactive,–,–
CCn1cc(C(=O)O)c(=O)c2cnc(N3CCNCC3)nc21,inactive,inactive,inactive,inactive,inactive,–,–,inactive,–,–
Nc1cc(C(=O)O)c(O)c(S(=O)(=O)O)c1,inactive,inactive,inactive,inactive,inactive,inactive,–,inactive,–,–
O[C@@H](COc1cccc2ncccc12)CN1CCN(C2c3ccccc3[C@@H]3[C@H](c4ccccc42)C3(F)F)CC1 (some centres undefined),inactive,16.8 µM (active),inactive,26.6 µM (active),–,inactive,–,inactive,inactive,–
O=C(NCC1CN(c2ccc(N3CCOCC3=O)cc2)C(=O)O1)c1ccc(Cl)s1 (centres undefined),inactive,inactive,inactive,–,–,inactive,–,inactive,inactive,–
COS(=O)(=O)C(F)(F)F,inactive,inactive,inactive,inactive,–,inactive,inactive,inactive,inactive,–
CN1CCC(N(Cc2cccs2)c2ccccc2)CC1,inactive,inactive,inactive,–,inactive,inactive,–,inactive,inactive,–
CCN(CC)c1ccc(C(=C2C=CC(=[N+](CC)CC)C=C2)c2cc(S(=O)(=O)O)ccc2S(=O)(=O)[O-])cc1,inactive,inactive,26.6 µM (active),–,–,–,–,23.7 µM (active),–,inactive
CCN(CC)CCOC(=O)C(c1ccccc1)C1CCCCC1 (centres undefined),inactive,inactive,inactive,inactive,–,inactive,26.6 µM (active),–,inactive,–
Clc1ccc(Cn2c(CN3CCCC3)nc3ccccc32)cc1,inactive,11.9 µM (active),inactive,–,–,inactive,–,inactive,–,–
CCC(CC)Nc1ccc(C)c(C)c1,inactive,inactive,inactive,inactive,–,–,–,inactive,inactive,–
